The panel holds about 83,000 compounds, 20% with a hit somewhere; the sample as a whole holds those more often.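 Interpretation: 100, growth as untreated; towards 0, rising growth inhibition; 0, no net growth; 0 to -100, cell death. Compounds scoring below 10 were considered active.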 Unmarked numbers belong to inactive results. Calls of active or inactive are those of the source.
How the values were obtained:
Assay in all cases: NCI-60 one-dose screen, 48 h (100 = growth as untreated, 0 = no growth, -100 = all killed)
Details in all cases: 10 µM unless noted
[1] = tested on: SK-MEL-2 melanoma
[2] = tested on: EKVX NSCLC
[3] = tested on: SN12C renal
[4] = tested on: UO-31 renal
[5] = tested on: TK-10 renal
[6] = tested on: ACHN renal
[7] = tested on: CAKI-1 renal
[8] = tested on: A498 renal
[9] = tested on: CCRF-CEM leukemia
[10] = tested on: MOLT-4 leukemia
[11] = tested on: SR leukemia
[12] = tested on: OVCAR-8 ovarian
[13] = tested on: OVCAR-5 ovarian
[14] = tested on: OVCAR-4 ovarian
[15] = tested on: SK-OV-3 ovarian
[16] = tested on: OVCAR-3 ovarian
[17] = tested on: HS 578T breast
[18] = tested on: NCI/ADR-RES ovarian
[19] = tested on: RPMI-8226 leukemia
[20] = tested on: IGROV1 ovarian

| SMILES | growth [1] | growth [2] | growth [3] | growth [4] | growth [5] | growth [6] | growth [7] | growth [8] | growth [9] | growth [10] | growth [11] | growth [12] | growth [13] | growth [14] | growth [15] | growth [16] | growth [17] | growth [18] | growth [19] | growth [20] |
| --- | --- | --- | --- | --- | --- | --- | --- | --- | --- | --- | --- | --- | --- | --- | --- | --- | --- | --- | --- | --- |
| COc1ccc2c(c1)CC/C(=C\c1ccc(OCC(=O)Nc3nc4ccccc4s3)cc1)C2=O | 63% | 95.9% | 88.3% | 22.2% | 112% | 97.2% | 79.3% | 117% | -37% (active) | 71.2% | 68.4% | 98.3% | 87.8% | 102% | 104% | 116% | 73.5% | 102% |  |  |
| CCOC(=O)N1CCC(N=C2CSc3nnc(-c4cc(C(F)(F)F)cc(C(F)(F)F)c4)n3N2)CC1 | -22.5% (active) | 31.2% | 28.5% | 34.2% | 14.9% | 30.5% | 55.2% | 22.4% | 6.9% (active) | -2.78% (active) |  | 22.2% | 25.6% | 25.1% | 41.4% | 28.5% | 21.5% | 14.1% | 29% | 44.1% |
| Cc1[nH]cnc1/C=C1\SC(N2CCCCC2)=NC1=O | 98% | 108% | 98.4% | 83% | 109% | 106% | 112% | 83.4% | 99.3% | 100% | 97.7% | 105% | 107% |  | 108% | 124% | 120% | 106% |  | 100% |
| CC(=O)N1N=C(c2ccc(C(F)(F)F)cc2)CC1c1ccc2c(c1)OCO2 (stereo not given) | 76.2% | 81.4% | 83.5% | 55.9% | 100% | 95.7% | 70.8% | 103% | 83.3% | 77.9% | 89.5% | 101% | 100% | 77.8% | 104% | 110% |  | 95.8% |  | 67% |
| O=c1c2c(=NCCCN3CCCC3)cc3c(=O)n(CCCN4CCCC4)c(=O)c4c(NCCCN5CCCC5)cc(c(O)n1CCCN1CCCC1)c2c4-3 | 1.12% (active) | -17.2% (active) | 10.3% | -34.9% (active) | 13.1% | -31.2% (active) | 14.4% | -67.3% (active) | 10.1% | 16.5% | 3.03% (active) | 5.37% (active) | -0.86% (active) |  | -6.65% (active) | -21.8% (active) | -16.5% (active) | 51.1% |  | -30.3% (active) |
| CN(C)CCCN=c1cc2c(=O)n(CCCN(C)C)c(=O)c3c(NCCCN(C)C)cc4c(O)n(CCCN(C)C)c(=O)c1c4c3-2 | -9.31% (active) | -18.4% (active) | 9.31% (active) | -26.6% (active) | 7.45% (active) | -41.6% (active) | 4.58% (active) | -64.8% (active) | 10.8% | 25.1% | 6.3% (active) | 5.35% (active) | 0.732% (active) |  | -4.23% (active) |  | -11.2% (active) | 52.2% |  | -24.6% (active) |
| CCOC(=O)CNC(=O)C1(NC(=O)CNC(=O)OCc2ccccc2)CCCC1 | 107% | 99.4% | 93.8% | 98.6% | 102% | 103% | 95.2% | 102% | 102% | 106% | 103% |  | 95.1% | 106% | 104% | 142% | 125% | 105% |  | 117% |
| BrC1CC(Br)c2c1c1c(c3c2C(Br)CC3Br)C(Br)CC1Br (stereo not given) | 115% | 101% | 109% | 39.9% | 121% | 87.2% | 94.5% | 117% | 114% | 75.8% |  | 85.2% | 99.2% | 106% | 102% | 150% | 93.6% | 91% | 92.9% | -20.2% (active) |
| CN(C)CCC(=O)Nc1ccc(-n2cc(-c3cccc(NC(=S)Nc4cccc(-c5cn(-c6ccc(NC(=O)CCN(C)C)cc6)nn5)c4)c3)nn2)cc1 | 91.6% | 101% | 91.4% | 135% | 142% | 117% | 130% | 108% | 48.4% | 47.2% | 25.9% | 97.3% | 113% |  | 115% | 94.6% | 137% | 113% |  | 85.5% |
| O=Nc1c2cccnc2n2nnc3ccc(Cl)cc3c12 | 57.1% | 77.4% | 56.5% | -37.4% (active) | 16.5% | -49.8% (active) | 5.93% (active) | 88.3% | -60.5% (active) | -54.3% (active) |  | -26.8% (active) | 94.9% | -27.7% (active) | 92.2% | -29.5% (active) | 70% | 54.8% | -63.1% (active) |  |
| O=C(Oc1cccc2ccccc12)c1ccccc1C(=O)c1ccccc1 | 97.1% | 80% | 101% | 60.8% | 129% | 95.5% | 88.1% | 70.8% | 16% | 14.8% | 3.67% (active) | 91.7% | 102% |  |  | 65.6% | 93.5% | 90.4% |  |  |
| O=C(C(=O)N1CCOCC1)c1cn(CCCn2cc(C(=O)C(=O)N3CCOCC3)c3ccccc32)c2ccccc12 | 100% | 104% | 96.3% | 75.3% | 97.6% | 100% | 104% | 134% | -13.1% (active) | 104% | 103% | 104% | 102% | 109% | 111% | 119% |  | 109% |  | 107% |
| COc1ccc(C2=NN(C(N)=S)C(c3ccc4c(c3)OCO4)C2)cc1 (stereo not given) | 47% | 29.1% | 31% | -7.08% (active) | 50.2% | 22% | 6.32% (active) | 49.2% | 5.49% (active) | 13.8% | 4.75% (active) | 20.9% | 75.1% |  | 33.8% |  | -13% (active) | 5.5% (active) |  | -22% (active) |
| Cc1ccc(S(=O)(=O)N2CCN(C(=O)CSc3nc4ccc(C)cc4[nH]3)CC2)cc1 | 5.46% (active) | 97% | 107% | 93.3% | 129% | 113% | 116% | 99.7% | 94.6% | 74.4% |  | 74.5% | 117% | 107% | 114% | 111% | 126% | 107% | 108% |  |
| CC[C@@H](C)/C=C(C)/C=C/C(O)=C1\C(=O)N[C@@H](Cc2ccc(OC(=O)[C@@](OC)(c3ccccc3)C(F)(F)F)cc2)C1=O | 80.2% | 54.1% | 86.5% | 70.9% | 96.8% | 103% | 30.5% | 64.7% | 29.7% | 41.6% | 62.6% | 103% | 120% |  | 112% | 67.8% | 67.8% | 49.6% |  |  |
| CC(=O)OC1Oc2cc(C)c(C)cc2-c2oc(=O)c(-c3ccccc3)cc21 (stereo not given) | 17.3% | 40.5% | 43.6% | 16.5% | 13.9% | 34% | 24.8% | -1.55% (active) | -37.8% (active) | -20.4% (active) | -42.2% (active) | 24.4% | 67.9% | 42% | 11.6% | -39.9% (active) | -19.5% (active) | 25.3% |  |  |
